Compound activity: PubChem, several laboratories
An excerpt weighted towards active compounds, which were near 4% of everything screened.
Mtb betalactam – beta-lactam sensitization of Mtb H37Rv | M. tuberculosis H37Rv growth with meropenem, percent inhibition | inhibition, % at 25 µM | 0.27% of 330,000 active | AID 434955; call rule not given here;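 further: growth measured after seven days incubation then overnight dye step; 0% = bacteria only wells and 100% = bacteria with antibiotic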
GDH-TPI counter – GDH-TPI coupled enzyme inhibition counter-screen; GDH-TPI coupled enzyme counterscreen, NADH absorbance; inhibition, % at 4.8 µM; 1.2% of 360,000 active; AID 588335; in the data active means inhibition above about 30%;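 further: 0% = DMSO wells and 100% = wells lacking the enzyme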
RecA intein inh – blocks M. tuberculosis RecA intein splicing. cell-free RecA intein splicing, fluorescence. inhibition, % (no concentration beside the values). 0.75% of 290,000 active; in the data active means inhibition above about 30%;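 further: 0% = vehicle wells and 100% = reference inhibitor control wells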
Rv3671c protease – Rv3671c (M. tuberculosis) protease inhibition; AID 2606; P9WHR9; 0.048% of 320,000 active; inhibition, % at 5.96 µM; in the data active means inhibition above about 38%;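 further: extracellular domain of Rv3671c used as enzyme; 0% = enzyme with DMSO and 100% = no enzyme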
Mtb UGM inh – blocks M. tuberculosis UGM enzyme | P9WIQ1 | purified UGM, fluorescence polarization probe displacement | inhibition, % at 10 µM | 0.06% of 320,000 active | AID 504406; in the data active means inhibition above about 10%, passing the limit was not always enough
FBA Mtb inh – inhibits M. tuberculosis FBA enzyme. purified M. tuberculosis FBA, fluorescence read-out. AID 588726. 2.3% of 360,000 active. inhibition, % at 1 µM; in the data active means inhibition above about 27%;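 further: 0% = vehicle and 100% = reference inhibitor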
Target sequence (P9WQA3 whole entry, looked up): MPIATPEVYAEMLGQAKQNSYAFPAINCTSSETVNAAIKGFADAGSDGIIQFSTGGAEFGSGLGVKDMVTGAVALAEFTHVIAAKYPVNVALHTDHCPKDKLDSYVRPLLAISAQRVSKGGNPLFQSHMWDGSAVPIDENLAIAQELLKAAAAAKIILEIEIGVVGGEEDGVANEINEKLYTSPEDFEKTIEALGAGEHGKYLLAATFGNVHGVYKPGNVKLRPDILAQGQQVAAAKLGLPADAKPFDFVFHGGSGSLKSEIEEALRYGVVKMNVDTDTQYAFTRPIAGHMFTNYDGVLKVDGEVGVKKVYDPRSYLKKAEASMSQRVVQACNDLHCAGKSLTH
Numbers without * were called inactive; ? = inconclusive; nt = no result shown; + = active, no number.

SMILES | Mtb betalactam | GDH-TPI counter | RecA intein inh | Rv3671c protease | Mtb UGM inh | FBA Mtb inh
Oc1ccc(O)c(C=NNC(=S)NC2CC3CC2C2C=CCC32)c1 (stereo unspecified) | nt | 31* | nt | nt | nt | 2
COc1cc(/C=N/Nc2ncnc3sc4c(c23)CCC4)ccc1O | nt | 47* | nt | nt | nt | 0
CCN1CCN(c2nc3c(C)cccn3c(=O)c2/C=C(\C#N)C(=O)NCCCOC)CC1 | -1 | -5 | -193 | 0 | 3 | 143*
COc1ccc(CCNc2nc(=O)[nH]nc2C)cc1OC | -4 | 2 | nt | 2 | -3 | 0
O=[N+]([O-])c1c(NCCO)cc(N2CCCCCC2)c2nonc12 | -1 | 27 | 5 | -4 | -1 | -11
CCOc1ccc(Nc2cc(Nc3ccccc3OCC)nc(C=C(C#N)C#N)n2)cc1 | -2 | -11 | 0 | 6 | -1 | -2
COc1ccccc1OCCNC(=O)CCC(=O)N1CCOCC1 | nt | 1 | nt | nt | nt | 0
Nc1cc2c3c(cccc3c1)C(=O)N(CCN1CCCC1)C2=O | 5 | -1 | -13 | -11 | 5 | -5
C=CCN(CC=C)c1nc2ccccc2nc1C(C#N)C(=O)OC(C)C (stereo unspecified) | 0 | 10 | -63 | -4 | -2 | 36*
CCOC(=O)Cc1csc(NC(=O)c2ccc(N3CCOCC3)cc2[N+](=O)[O-])n1 | 2 | 16 | nt | -18 | 1 | 2
Cc1cn([C@H]2C[C@H](O)[C@@H](CNCC3=Cc4cc(O)ccc4OC3)O2)c(=O)[nH]c1=O | nt | 1 | nt | nt | nt | -5
Cc1cc(=O)oc2c(CN3CCCC3)c(O)c(Cl)cc12 | ? | 6 | -106 | 1 | 2 | +
Cc1c2cnn(CC(=O)NCCN3CCOCC3)c(=O)c2c(C)n1Cc1ccccc1F | nt | 2 | nt | nt | nt | 2
COC(=O)c1ccc(C(=O)Nc2ccc3nc(-c4ccncc4)[nH]c3c2)cc1 | 4 | 22 | 2 | -17 | 0 | -1
CCc1ccc2c(CSc3nnnn3C)cc(=O)oc2c1 | -6 | 34* | 1 | -12 | 1 | 8
Nc1ccccc1-c1nc2ccccc2[nH]1 | 3 | 11 | -37 | -10 | 0 | +
C=CCN1C(=O)C(CC(=O)O)SC1=Nc1cccc([N+](=O)[O-])c1 (stereo unspecified) | -8 | 1 | nt | -6 | 1 | 2
CCOc1ccc(/C=N/NC(=O)C(=O)NCc2ccco2)cc1 | 1 | 33* | 1 | -2 | 3 | -1
Cc1ccc(C(=O)NCC(=O)OCC(=O)Nc2ccc3[nH]c(=O)[nH]c3c2)cc1 | -5 | -1 | nt | 3 | 2 | -1
COc1ccc(/C=C/c2ccc3ccccc3[n+]2C)cc1OC | -1 | 21 | -2 | -1 | -3 | -7
Cc1ccc(/C=N/NC(=O)C(O)c2ccccc2)o1 (stereo unspecified) | 0 | 31* | 1 | 8 | 0 | 4
COc1ccc(NC(=O)/C(=C/c2cccs2)NC(=O)c2ccco2)cc1 | -10 | 45* | -1 | 3 | -3 | 3
O=C(CS(=O)(=O)Nc1ccc(F)cc1Cl)Nc1ccc(F)cc1Cl | 2 | -2 | -3 | -12 | 0 | 1
COc1ccc(/C=C2\SC(=O)N(CCNC(=O)Cn3cnnn3)C2=O)cc1 | 3 | 22 | 6 | -4 | -1 | -2
Cc1cc(NC(=O)CCC(=O)N(CC(=O)NCC2CCCO2)c2cccc(F)c2)no1 (stereo unspecified) | 1 | -11 | 0 | -3 | 0 | -5
SMILES | Mtb betalactam | GDH-TPI counter | RecA intein inh | Rv3671c protease | Mtb UGM inh | FBA Mtb inh
CC1(C(=O)NS(=O)(=O)Cc2cccc(Cl)c2)CCN1C(=O)C1CCCCC1 (stereo unspecified) | nt | 11 | nt | nt | nt | 3
Oc1ccc(/C=N/NC(=S)NCc2ccco2)cc1 | 43 | 14 | 2 | -7 | 0 | 1
CNC(=O)COC(=O)c1ccc(-c2nc3ccccc3s2)s1 | 99 | 57* | -4 | 4 | 0 | 19
CC1(C)CC(=O)C2=C(C1)Nc1ccccc1NC2c1nc2ccccc2[nH]1 (stereo unspecified) | 0 | 32* | 1 | 1 | -2 | -2
Cc1nn(C(=O)CNS(=O)(=O)c2ccccc2)c(C)c1Sc1ccc(Cl)cc1 | 5 | 0 | 32* | 5 | 3 | -2
CCc1nc(-c2ccc(-c3ccc(OC)cc3)nc2OC)no1 | 81 | 6 | -2 | -8 | -4 | 152*
O=c1[nH]cccc1-c1nc2ccccc2[nH]1 | 8 | 42* | -1 | 1 | -1 | +
CSc1nc2nccc(/C=C\c3ccccc3)n2n1 | 13 | 31* | 2 | -3 | -1 | -2
C=CCOc1c(CNc2cccc(C(=O)O)c2)cccc1OCC | 4 | 0 | 0 | -5 | -3 | 25
O=C(O)c1ccc(N/N=C/c2ccc(-c3cccc(Cl)c3)o2)cc1 | 35 | 46* | -20 | 2 | 1 | 19
Cc1[nH]nc2c1C(c1ccc(-c3ccc(Cl)cc3)o1)C(C#N)=C(N)O2 (stereo unspecified) | 95 | -11 | 68* | -10 | 1 | -4
CN(Cc1c(C(=O)N/N=C/c2ccccc2)nnn1-c1nonc1N)c1ccccc1 | -6 | 2 | 4 | -5 | 2 | -2
Cc1cc(C)cc(NC(=O)C[n+]2ccccc2)c1 | 5 | -9 | 2 | nt | -1 | -3
O=c1[nH]c(N/N=C\c2ccc3c(c2)OCO3)nc2ccccc12 | 40 | 29 | -1 | 12 | -1 | 15
Cc1[nH]c2ccccc2c1/C=N/NC(=S)NC(C)C | -2 | 38* | -1 | 18 | 1 | -4
O=C1NC(=S)N/C1=C/c1cc([N+](=O)[O-])ccc1O | -2 | 34* | 3 | -4 | -3 | -21
COc1ccc(N2C3=C(C(=O)CC(C)(C)C3)C(c3cnn(C)c3)C3=C2CC(C)(C)CC3=O)cc1 | 0 | 3 | -401 | -9 | 3 | 112*
Cc1cccc(C)c1N(CC(=O)NCc1ccccc1)C(=O)c1csnn1 | 4 | 2 | nt | 1 | 0 | 0
Cc1nn(-c2ccc(Cl)nn2)c(=O)c2ccccc12 | -6 | -1 | nt | -7 | -3 | 1
COc1ccc2ccc(OC)c(/C=N/NC(=O)c3cc4ccccc4o3)c2c1 | nt | 32* | nt | nt | nt | 4
CCCCN(C(=O)c1cccc(S(=O)(=O)N(C)c2ccc(C)cc2)c1)c1c(N)n(CCCC)c(=O)[nH]c1=O | -8 | 9 | 2 | -3 | 1 | 2
O=C(COC(=O)c1cc2ccccc2oc1=O)Nc1cccc(Br)c1 | 6 | -2 | nt | -5 | 3 | 0
Cc1ccc(C2=NS(=O)(=O)N(C)C(C(=O)Nc3cc(C)n(CC(=O)N4CCC(C)CC4)n3)=C2)cc1 | -2 | 19 | 0 | 3 | 3 | -4
CCCCNC(=O)c1c(C)cc(=O)oc1C | -2 | 33* | 0 | -4 | 0 | 5
